Test results taken from PubChem BioAssay (NCI).
About 83,000 compounds went through this panel and 20% of them were active in at least one assay; those are over-represented in the sample as a whole.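 Step 1: grow cells in 96-well plates. Step 2: add test compound at a single concentration. Step 3: incubate 48 h. Step 4: record percent growth.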 The source made the active and inactive calls. How the source made its calls: active means growth percent below 10; inactive means the rest.

Each compound was assayed on CAKI-1 renal (assay: NCI-60 one-dose screen, 48 h (100 = growth as untreated, 0 = no growth, -100 = all killed)). Conditions: 10 µM unless noted.

| SMILES | growth |
| --- | --- |
| O=C1Nc2ccccc2/C1=N/N=C/c1c[nH]c2ccccc12 | 17.8% (inactive) |
| Cn1ncc2c(Nc3ccc(Br)cc3)nc(Nc3ccc(Br)cc3)nc21 | 37.7% (inactive) |
| Cc1cn(C2CCCCC2)c(=O)[nH]c1=O | 119% (inactive) |
| Cl.Fc1c[c-]c(-c2ccccn2)c(F)c1.[Pt].c1ccc(P(c2ccccc2)C([PH+](c2ccccc2)c2ccccc2)[PH+](c2ccccc2)c2ccccc2)cc1 | -1.81% (active) |
| N=C(N)c1ccc(-c2ccc(-c3ccc(Cl)c(Cl)c3)o2)cc1 | 53% (inactive) |
| Cc1ccc(/C=C(\C#N)n2nnc3cc(Cl)c(Cl)cc32)cc1 | 22.2% (inactive) |
| N=C(N)c1ccc(-c2ccc(-c3ccc(Cl)c(Cl)c3)o2)nc1 | 87.1% (inactive) |
| COc1ccccc1C(=O)NC(=S)Nc1ccc(-c2nc3ccccc3[nH]2)cc1 | 105% (inactive) |
| N#C/C(=C\c1ccc2c(c1)OCO2)n1nnc2ccccc21 | 17.7% (inactive) |
| O=C(NC(=S)Nc1ccc(-c2nc3ccccc3[nH]2)cc1)c1ccc2ccccc2c1 | 24.5% (inactive) |
| COc1cc2c(c(OC)c1OC)C(=O)/C(=C/c1cc(C)c(O)c(C)c1)S2 | 26.3% (inactive) |
| COc1ccc(-c2cc(-c3ccc(Nc4nc(Nc5ccccc5)nc(Nc5ccc(Cl)cc5)n4)cc3)nc(N)c2C#N)cc1 | -20.4% (active) |
| Cc1c(Cl)cccc1NS(=O)(=O)c1ccccc1 | 116% (inactive) |
| CCn1c(Sc2nnc(NC(C)=O)s2)nc2c1c(=O)n(C)c(=O)n2C | 93.7% (inactive) |
